Bioassay records as filed in PubChem.
DENV2 CPE rescue: inhibitors of DENV2 cytopathic effect | AID 651640 | DENV2-infected cells, cytopathic effect rescue, plate reader | CPE inhibition, % at 9.99 µM | 1.7% of 350,000 active; in the data active = CPE inhibition above about 20%, passing the limit was not always enough; inconclusive = no clear call, values can overlap the other calls; tested in BHK-21 cells
GSIS activator: GLuc luminescence reporter in INS-1E cells, primary screen for activators of glucose-dependent secretion of insulin; INS-1E GLuc reporter insulin secretion, 2-3 h; activation, % at 16.6 µM; 0.61% of 370,000 active;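 active = lowest replicate activation of at least 40%, so every replicate reaches that level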
PGC1a acetyl inh: lowers PGC1a acetylation signal in U2OS cells. 0.17% of 350,000 active. AID 651687. AlphaScreen anti-acetyl-lysine; with virally co-expressed GCN5 acetyltransferase. inhibition, % at 15.6 µM;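 active = every replicate shows inhibition of at least 40%; inconclusive = mean inhibition at least 40% but some replicate below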
Ecoli rRNA inh: selective bacterial rRNA inhibition in E. coli; E. coli WT GFP vs humanized-ribosome RFP mutants, fluorescence, 24 h; hits give low values; DMSO median 0, no signal -100; GFP signal change (wild-type ribosome), % (no concentration beside the values); 1.6% of 350,000 active;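 active = significant combined selectivity score with lowered wild-type GFP, culture density cut under 30%, mutant RFP and density less affected; inactive = any of these conditions unmet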
CaV13 FRET inh: Disruptors of the CACNA1D IQ motif to Ca2+-dependent inactivation inhibitor domain association, primary screening, Förster resonance energy transfer in intact living …. 0.098% of 340,000 active. AID 743397. HEK cells, CFP/YFP FRET ICDI-IQ, plate reader, 10 min; percent FRET-ratio fall versus neutral wells. inhibition, % at 12.3 µM;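 active = mean replicate inhibition of at least 30% and at least 1% of replicates passing that level; inconclusive = only one of the two criteria is met; inactive = neither criterion is met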
ERAP1 HTS inh: blocks human ERAP1 aminopeptidase activity. recombinant ERAP1, Leu-AMC fluorescence, 60 min. inhibition, % at 10.7 µM. 0.15% of 340,000 active;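 active = mean replicate inhibition of at least 30%, or all replicates individually reaching that 30% level; inactive = mean below 30% and not every replicate reaching it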
Target sequence (Q9NZ08 whole entry, looked up): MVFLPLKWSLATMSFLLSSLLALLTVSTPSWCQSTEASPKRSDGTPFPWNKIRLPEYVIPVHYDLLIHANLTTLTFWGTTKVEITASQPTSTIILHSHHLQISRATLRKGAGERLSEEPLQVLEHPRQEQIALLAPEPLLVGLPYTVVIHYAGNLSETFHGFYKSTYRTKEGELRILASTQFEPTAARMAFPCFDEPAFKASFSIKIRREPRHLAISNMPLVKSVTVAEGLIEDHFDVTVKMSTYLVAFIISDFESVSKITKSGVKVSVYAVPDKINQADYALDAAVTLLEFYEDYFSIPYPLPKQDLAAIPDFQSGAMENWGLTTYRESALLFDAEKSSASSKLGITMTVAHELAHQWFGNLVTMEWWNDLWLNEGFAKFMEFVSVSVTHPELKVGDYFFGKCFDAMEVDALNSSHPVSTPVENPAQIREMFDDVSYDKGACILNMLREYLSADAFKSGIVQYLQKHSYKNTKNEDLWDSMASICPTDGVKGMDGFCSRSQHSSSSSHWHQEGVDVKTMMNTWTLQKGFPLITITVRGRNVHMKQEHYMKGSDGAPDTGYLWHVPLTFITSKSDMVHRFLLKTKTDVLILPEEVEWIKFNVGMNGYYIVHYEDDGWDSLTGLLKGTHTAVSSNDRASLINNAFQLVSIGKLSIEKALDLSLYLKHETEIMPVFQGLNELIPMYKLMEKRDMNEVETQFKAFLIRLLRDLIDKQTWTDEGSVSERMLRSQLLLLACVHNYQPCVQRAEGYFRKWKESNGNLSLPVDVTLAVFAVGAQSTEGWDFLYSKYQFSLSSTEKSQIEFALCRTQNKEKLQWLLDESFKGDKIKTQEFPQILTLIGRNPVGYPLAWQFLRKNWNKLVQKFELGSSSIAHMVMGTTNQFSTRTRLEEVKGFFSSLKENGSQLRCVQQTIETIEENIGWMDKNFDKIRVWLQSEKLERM
Numbers stand for hits. The list is not random: actives were taken first. Their share in the collection is about 3.2%.

O=C(Nc1cccc(F)c1)N1C[C@@H]2[C@H](c3ccccc31)[C@H](CO)N2C(=O)Cc1ccccc1 was read as DENV2 CPE rescue inactive, GSIS activator inactive, PGC1a acetyl inh inactive, Ecoli rRNA inh inactive and ERAP1 HTS inh inactive.
`CCOc1ccc2nc(NCCNC(=S)NCCCN(C)C)c(C#N)cc2c1` gave DENV2 CPE rescue inactive, GSIS activator inactive, PGC1a acetyl inh inactive, Ecoli rRNA inh inactive, CaV13 FRET inh active and ERAP1 HTS inh inactive.
C[C@H](NC(=O)C[C@@H]1CC[C@@H](NC(=O)C2CCOCC2)[C@@H](CO)O1)c1ccccc1 was read as DENV2 CPE rescue inactive, GSIS activator inactive, PGC1a acetyl inh inactive, Ecoli rRNA inh inactive and ERAP1 HTS inh inactive.
Screening CCN(C[C@H]1N[C@@](C)(C(=O)OC)[C@H]2C(=O)N(C)C(=O)[C@@H]12)S(=O)(=O)c1ccc(-c2ccccc2)cc1 returned DENV2 CPE rescue 20.1, GSIS activator inactive, Ecoli rRNA inh inactive, CaV13 FRET inh inactive and ERAP1 HTS inh inactive.
`COCC(=O)N1CCCCN2[C@@H](CO)[C@H](c3ccc(C#Cc4ccccc4)cc3)[C@@H]2C1` gave DENV2 CPE rescue inactive, GSIS activator inactive, PGC1a acetyl inh inactive, Ecoli rRNA inh inactive and ERAP1 HTS inh inactive.
CCOC(=O)c1cc(-c2ccccc2C)nn1Cc1cc(C)no1 was read as DENV2 CPE rescue 32, PGC1a acetyl inh inactive, Ecoli rRNA inh inactive, CaV13 FRET inh inactive and ERAP1 HTS inh inactive.
Cc1noc(C)c1S(=O)(=O)Nc1ccc2c(c1)CC(=O)N([C@H](C)CO)C[C@@H](C)[C@H](CN(C)C)O2 was read as DENV2 CPE rescue inactive, GSIS activator inactive, PGC1a acetyl inh inactive, Ecoli rRNA inh inactive and ERAP1 HTS inh inactive.
Screening COc1ccccc1CN1C[C@H](C)[C@@H](OC)CN(C)C(=O)c2ccc(NC(C)=O)cc2OC[C@@H]1C returned DENV2 CPE rescue inactive, GSIS activator inactive, PGC1a acetyl inh inactive, Ecoli rRNA inh inactive and ERAP1 HTS inh inactive.
For CC(C)NC(=O)Nc1cccc2c1O[C@@H](CN(C)Cc1ccc(C(=O)Nc3ccccc3N)cc1)[C@@H](C)CN([C@H](C)CO)C2=O the results were DENV2 CPE rescue inactive, GSIS activator inactive, PGC1a acetyl inh inactive, Ecoli rRNA inh inactive and ERAP1 HTS inh inactive.
Screening O=C(Nc1ccc(-n2ccc(C(F)(F)F)n2)cc1)Nc1cccc(Cl)c1 returned DENV2 CPE rescue inactive, GSIS activator inactive, Ecoli rRNA inh -50.9, CaV13 FRET inh inactive and ERAP1 HTS inh inactive.
Screening C/C(Cl)=C\Cn1c(N2CCCC2)nc2c1c(=O)[nH]c(=O)n2C returned GSIS activator 49, PGC1a acetyl inh inactive and CaV13 FRET inh inactive.
COc1ccc(CN2C[C@@H](O)COC[C@H]3O[C@H](CC(=O)NCc4ccncn4)CC[C@@H]32)cc1 was read as DENV2 CPE rescue inactive, GSIS activator inactive, PGC1a acetyl inh inactive, Ecoli rRNA inh inactive and ERAP1 HTS inh inactive.
COc1ccc(C(=O)C(CN2CCCC2)c2ccccc2)cc1 (stereo unspecified) was read as PGC1a acetyl inh inactive and CaV13 FRET inh inactive.
For Cc1noc(C)c1NC(=O)N(C)C[C@H]1OCCCC[C@@H](C)Oc2ccc(NC(=O)c3ccccc3)cc2C(=O)N([C@@H](C)CO)C[C@H]1C the results were DENV2 CPE rescue inactive, GSIS activator inactive, PGC1a acetyl inh inactive, Ecoli rRNA inh inactive and ERAP1 HTS inh inactive.
`COc1ccc(/C=N/NC(=O)c2cc(-c3ccc4c(c3)OCO4)n[nH]2)cc1OC` gave DENV2 CPE rescue inactive, GSIS activator 49.0, Ecoli rRNA inh -20.2 and ERAP1 HTS inh inactive.
`CCCN1C[C@@H](C)[C@H](OC)CN(C)C(=O)c2ccc(NC(=O)c3ccccn3)cc2OC[C@H]1C` gave PGC1a acetyl inh inactive.
`O=C(c1ccccc1)c1ccc(OCCOCCN2CCN(Cc3ccccc3)CC2)cc1` gave DENV2 CPE rescue inactive, GSIS activator inactive, PGC1a acetyl inh inactive, Ecoli rRNA inh -36.5, CaV13 FRET inh inactive and ERAP1 HTS inh inactive.
Screening COc1cccc(-c2ccc([C@H]3[C@@H](CO)N4CCCCN(Cc5cncnc5)C[C@H]34)cc2)c1 returned DENV2 CPE rescue 38.3, GSIS activator inactive, PGC1a acetyl inh inactive, Ecoli rRNA inh inactive and ERAP1 HTS inh inactive.
C[C@H](CO)N1C[C@H](C)[C@@H](CN(C)C(=O)Nc2cccc3ccccc23)Oc2ccc(NC(=O)CCC(F)(F)F)cc2C1=O was read as DENV2 CPE rescue inactive, GSIS activator inactive, PGC1a acetyl inh inactive, Ecoli rRNA inh inactive and ERAP1 HTS inh inactive.
CC1CCN(C(=S)NC(=O)c2cccs2)CC1 was read as DENV2 CPE rescue inactive, GSIS activator inactive, PGC1a acetyl inh inactive, Ecoli rRNA inh -21.9, CaV13 FRET inh inactive and ERAP1 HTS inh inactive.
Screening COc1cccc(OC)c1OCCCCc1c(C)n[nH]c1C returned GSIS activator inactive, Ecoli rRNA inh -24, CaV13 FRET inh inactive and ERAP1 HTS inh inactive.
CCCC[C@@H]1CNCCN1CCc1cccc2ccccc12 was read as DENV2 CPE rescue inconclusive, GSIS activator inactive, Ecoli rRNA inh -20, CaV13 FRET inh inactive and ERAP1 HTS inh inactive.
`Cc1ccc(S(=O)(=O)N(C)C[C@H]2OCCCC[C@@H](C)Oc3ccc(NS(=O)(=O)c4c(C)noc4C)cc3C(=O)N([C@H](C)CO)C[C@H]2C)cc1` gave DENV2 CPE rescue 21, GSIS activator inactive, PGC1a acetyl inh inactive, Ecoli rRNA inh inactive and ERAP1 HTS inh inactive.
For C[C@@H]1CN([C@H](C)CO)C(=O)Cc2cc(NC(=O)Cc3ccccc3)ccc2O[C@@H]1CN(C)Cc1ccc(C(F)(F)F)cc1 the results were DENV2 CPE rescue inactive, GSIS activator inactive, PGC1a acetyl inh inactive, Ecoli rRNA inh inactive and ERAP1 HTS inh inactive.
CCCNC(=O)N1C[C@@H](C)[C@H](OC)CN(C)C(=O)c2ccc(NS(=O)(=O)CC(F)(F)F)cc2OC[C@@H]1C was read as DENV2 CPE rescue inactive, GSIS activator inactive, PGC1a acetyl inh inactive, Ecoli rRNA inh inactive and ERAP1 HTS inh inactive.
`c1ccc(Cn2nnc3c(N4CCc5ccccc54)ncnc32)cc1` gave GSIS activator 86, PGC1a acetyl inh inactive and CaV13 FRET inh inactive.
Screening C[C@@H]1CN([C@H](C)CO)C(=O)c2cccc(NC(=O)C3CCOCC3)c2O[C@@H]1CN(C)Cc1ccc(C(=O)Nc2ccccc2N)cc1 returned DENV2 CPE rescue 47, GSIS activator inactive, PGC1a acetyl inh inactive, Ecoli rRNA inh inactive and ERAP1 HTS inh inactive.
`Cc1nc2ccccc2nc1N1CCCCC1` gave PGC1a acetyl inh inactive.
